Shown is part of a subset that was picked to be rich in hits.
BL2 CD40 inh: CD40 pathway inhibition in BL2 cells. BL2 NF-kB luciferase reporter, CD40L-induced, 4 h. inhibition, % at 10 µM. hit rate 0.94% among 83,000;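 active = mean inhibition of at least 50% with a set share of replicates also reaching that level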
Of the large screens only hits and unclear results are named; the others gave an inactive call; ! = not confirmed by another sample; [ ] = dose if it differs, or a comment.

COC(=O)c1ccccc1NC1=C/C(=N\S(=O)(=O)c2cccs2)c2ccccc2C1=O	BL2 CD40 inh 33.2
Cc1ccc(-c2nnc(SC(C)C(=O)NCC3CCCO3)nc2-c2ccc(C)cc2)cc1 (centres undefined)	none
N#C[C@@H]1[C@H](c2ccc(C#Cc3ccccc3F)cc2)[C@@H](CO)N1C(=O)c1cccnc1	BL2 CD40 inh 78[25 µM]
c1cnc2c(c1)ccc1cccnc12	none
CC(=O)NCCc1ccc(C(=O)COC(=O)C2CCCCC2)cc1	BL2 CD40 inh 54
Cc1cc(C(=O)NCCC(c2ccccc2)c2ccccc2)c(C)o1	BL2 CD40 inh 80.0
COc1ncccc1C(=O)NC1CCCc2c1cnn2-c1cc(C)cc(C)c1 (centres undefined)	none
OC(CCN1CCC2CCC(C2)C1)c1ccc(Br)cc1 (centres undefined)	none
C[C@@H]1CCCCO[C@@H](CN(C)Cc2ccc(Cl)c(Cl)c2)[C@@H](C)CN([C@H](C)CO)C(=O)c2cc(NS(=O)(=O)c3cccs3)ccc2O1	none
Cc1sc2ncnc(SCC#N)c2c1C	none
CCOC(=O)c1ncn2c1CN(C)C(=O)c1cc(F)ccc1-2	none
COc1ccccc1CN(C)C[C@@H]1OCc2ccccc2-c2ccccc2C(=O)N([C@@H](C)CO)C[C@@H]1C	none
COc1ccc(CN2CC3(CN(S(=O)(=O)c4ccc(C)cc4)C3)c3c([nH]c4cc(OC)ccc34)[C@H]2CO)cc1	BL2 CD40 inh 54.5[25 µM]
Cc1cc(C(=O)NNC(C)Cc2ccccc2)no1 (centres undefined)	none
O=C1NCCCC1C(=O)N1CCN(C(=O)c2ccco2)CC1 (centres undefined)	none
COc1ccc(COC(=O)CN2C(=O)NC3(CCCC3)C2=O)cc1F	none
C[C@@H]1C[C@H]2[C@@H]3C[C@H](F)C4=CC(=O)C=C[C@]4(C)[C@@]3(F)[C@@H](O)C[C@]2(C)[C@@]1(O)C(=O)COC(=O)C(C)(C)C	none
O=S(=O)(Nc1ccc(Cc2ccncc2)cc1)N1CCCC1	none
COC(=O)c1ccc2[nH]c(C)cc(=O)c2c1	none
Cc1cc(C(=O)COC(=O)Cc2ccc(Cl)cc2)c(C)n1C	none
C[C@@H]1CN([C@H](C)CO)C(=O)Cc2cc(NC(=O)Cc3cn(C)c4ccccc34)ccc2O[C@H]1CN(C)Cc1ccc(C(F)(F)F)cc1	BL2 CD40 inh 71.9[25 µM]
Cc1ccc(S(=O)(=O)N2CCN(C(=O)COC(=O)/C=C/c3ccc(Cl)cc3)CC2)c(C)c1	none
CNC[C@H]1Oc2ccccc2CC(=O)N(C)C[C@@H]1C	none
Cc1nc(-c2ccc3c(c2)OCCO3)cs1	none
N#CC(c1nc2ccccc2nc1OCCO)S(=O)(=O)c1ccccc1 (centres undefined)	none
C[C@H]1CN([C@@H](C)CO)C(=O)Cc2cc(NS(=O)(=O)c3ccc(F)cc3)ccc2O[C@H]1CN(C)Cc1ccncc1	none
Cc1noc(C)c1S(=O)(=O)Nc1ccc2c(c1)CC(=O)N([C@H](C)CO)C[C@H](C)[C@@H](CN(C)Cc1ccc(Oc3ccccc3)cc1)O2	none
O=S(=O)(/C(=C\c1ccc(C(F)(F)F)cc1)c1nc2ccccc2[nH]1)c1ccccc1	BL2 CD40 inh 59.8
O=C(Nc1cccc(Cl)c1)N1[C@@H]2CNC[C@H]1C2c1ccc(/C=C/c2ccccc2)cc1 (some centres undefined)	none
Cc1nn2c(NCCN(C)C)c3c(nc2c1-c1ccccc1)CCCC3	none
N#C[C@H]1[C@H](c2ccccc2-c2ccccc2)[C@@H](CO)N1C(=O)NC1CCCC1	none
O=C(N/N=C/c1cccc(O)c1)c1ccc2c(c1)OCCO2	BL2 CD40 inh 75
O=C(NCC[C@@H]1CC[C@@H](NS(=O)(=O)Cc2ccccc2)[C@H](CO)O1)C1CCCCC1	none
O=C(Nc1cnn(Cc2ccccc2)c1)NC12CC3CC(CC(C3)C1)C2	none
CC(=O)c1c(-c2ccc(C)cc2)nc2c3ccccc3ccn12	none
COc1ccc(NC(=O)Nc2nc(C(N)CC(C)C)cs2)cc1 (centres undefined)	none
C[C@@H]1CN([C@@H](C)CO)C(=O)c2cc(NC(=O)Nc3ccc(C(F)(F)F)cc3)ccc2O[C@@H](C)CCCCO[C@H]1CN(C)CC1CCCCC1	none
COc1ccc(C(=O)OCC(=O)N2CCc3ccccc32)cc1S(=O)(=O)N1CCOCC1	none
O=C(C[C@@H]1CC[C@@H](NC(=O)Nc2ccc(C(F)(F)F)cc2)[C@H](CO)O1)NCc1cccc(F)c1	none
COc1cccc(-c2ccccc2[C@@H]2[C@@H](CO)N(C(=O)Cc3ccccc3)[C@H]2C#N)c1	none
O=C(Nc1cccc2cccnc12)c1ccc2c(c1)OCCO2	none
O=C(CCCc1ccccc1)NCCC1=CCCCC1	none
CCc1csc(N2[C@H](C#N)[C@H](c3ccc(C#Cc4ccc(F)cc4)cc3)[C@H]2CO)n1	BL2 CD40 inh 77[25 µM]
CC(=O)N(CCN(C(C)=O)c1ccccc1)c1ccccc1	none
C[C@@H]1CN([C@H](C)CO)C(=O)Cc2cc(NS(=O)(=O)c3ccc(F)cc3)ccc2O[C@H]1CN(C)CC1CCCCC1	BL2 CD40 inh 58.8
CCc1cnc(N2[C@H](C#N)[C@H](c3ccc(C#CCC4CCCC4)cc3)[C@H]2CO)s1	none
CCOCC(O)CS(=O)(=O)c1ccccn1 (centres undefined)	none
CC1(C)CC(=O)C(CS(=O)(=O)c2ccccc2)=C(Cl)C1	none
COc1ccc(-c2nc(-c3ccccn3)ncc2S(C)(=O)=O)cc1	none
C(=NN=C1c2ccccc2-c2ccccc21)c1c[nH]c2ccccc12	none
Cc1cc(O)c(C(C)C)cc1C1(c2cc(C(C)C)c(O)cc2C)OC(=O)c2ccccc21	BL2 CD40 inh 38.7
CC(C)N1C(=O)/C(=C\c2nc3ccccc3c(=O)[nH]2)c2ccccc21	BL2 CD40 inh 33
O=C(c1ccncc1)N1CC[C@@H]2[C@@H](CO)Nc3ccc(-c4ccc(F)cc4)cc3[C@@H]21	BL2 CD40 inh active[25 µM]
COc1ccc(CNC(=O)c2ccc(S(=O)(=O)N3CC(C)CC(C)C3)cc2)cc1OC (centres undefined)	none
O=C1CC(c2cccs2)Sc2nc3ccccc3n21 (centres undefined)	none
COc1ccccc1NC(=O)N(C)C[C@@H]1OCc2ccccc2-c2ccccc2C(=O)N([C@H](C)CO)C[C@H]1C	none
O=C(NN=Cc1ccccc1C(=O)O)C(=O)NN=Cc1ccccc1C(=O)O	none
Cc1ccc(NCC(=O)N/N=C/c2ccncc2)cc1	none
N#C[C@@H]1[C@H](c2ccccc2C2=CCCCC2)[C@H](CO)N1C(=O)C1CCOCC1	none
COc1ccc(CCNC(=O)CSc2nc3[nH]ncc3c(=O)n2-c2ccccc2OC)cc1OC	none
Nc1ccc2nc(N3CCOCC3)sc2c1	none
O=C(O)c1cccnc1SCCc1ccccc1	none
COc1ccc(NC(=O)Nc2ccc3c(c2)C(=O)N([C@H](C)CO)C[C@@H](C)[C@@H](CN(C)Cc2ccc(C(F)(F)F)cc2)OCCCC[C@@H](C)O3)cc1	none
Cc1ccccc1C(=O)N1CCC(C(=O)Nc2nc3ccc(F)cc3s2)CC1	BL2 CD40 inh 56
O=C(Nc1cccc(F)c1)N1C[C@@H]2N[C@H](C1)C2c1ccc(-c2ccccc2F)cc1 (some centres undefined)	none
COc1ccccc1OC(C)C(=O)NNC(=S)NC1CCCC1 (centres undefined)	none
Cc1ccc2cc3cc(C(=O)N4CCN(C(=O)c5ccco5)CC4)sc3nc2c1	none
Cc1sc2ncnc(Sc3nnnn3-c3ccccc3)c2c1C	BL2 CD40 inh 47
CC(C)Cc1ccc(CN2CCCC(NC(=O)CCN3CCCCC3=O)C2)cc1 (centres undefined)	none
CC(=O)[C@@]1(O)CCC2C3CC[C@H]4C[C@@H](O)CC[C@]4(C)C3CC[C@@]21C (some centres undefined)	none
CCS(=O)(=O)N1CC2(C1)[C@H](c1ccccc1)[C@@H](CO)N2C(=O)c1ccccc1	none
O=C(C[C@@H]1CC[C@H]2[C@@H](COC[C@@H](O)CN2Cc2nccs2)O1)N1CCC(Cc2ccccc2)CC1	none
N#C[C@@H]1[C@@H](c2ccc(C#Cc3ccccc3F)cc2)[C@@H](CO)N1C(=O)C1CC1	none
COc1cc(/C=N/n2cnnc2)ccc1OCC(=O)N1CCOCC1	none
CC1(C(=O)Nc2ccccc2Br)CCN1C(=O)Cc1ccc(Cl)cc1Cl (centres undefined)	none
O=C(Nc1ccc(Cl)c(S(=O)(=O)N2CCOCC2)c1)c1cn2ccccc2n1	none
CCCCC(C(=O)O)C(C)CC(=O)Nc1cccc(C(=O)O)c1 (centres undefined)	none
N#C[C@@H]1[C@@H](c2ccccc2)[C@@H](CO)N1C(=O)c1cccnc1	none
COc1cccc(NC(=O)C[C@@H]2CC[C@@H]3[C@H](COc4ccc(NC(=O)C5CCCC5)cc4C(=O)N3C)O2)c1	none
